What all share (test): NCI-60 one-dose screen, 48 h (100 = growth as untreated, 0 = no growth, -100 = all killed)
One test has as its system A549/ATCC NSCLC. To be noted: 10 µM unless noted.
For a further test, the system named is 786-0 renal. To be noted: 10 µM unless noted.
Another test relates to DU-145 prostate. To be noted: 10 µM unless noted.
The subject of the next test is SF-268 CNS. The following applies: 10 µM unless noted.
Another test deals with SF-539 CNS. To be noted: 10 µM unless noted.
Another test deals with HCT-15 colon. The following applies: 10 µM.
For the next test, the system named is SNB-75 CNS. To be noted: 10 µM unless noted.
The subject of a further test is SNB-19 CNS. The following applies: 10 µM unless noted.
A further test deals with UACC-62 melanoma. To be noted: 10 µM unless noted.
Another test relates to SN12C renal. The following applies: 10 µM unless noted.
Another test concerns TK-10 renal. The following applies: 10 µM unless noted.
A further test relates to ACHN renal. To be noted: 10 µM unless noted.
In a further test the test system is HL-60(TB) leukemia. To be noted: 10 µM unless noted.
A further test deals with OVCAR-8 ovarian. The following applies: 10 µM unless noted.
The next test relates to OVCAR-5 ovarian. To be noted: 10 µM unless noted.
For the next test, the system named is OVCAR-3 ovarian. The following applies: 10 µM unless noted.
In the next test the test system is NCI/ADR-RES ovarian. The following applies: 10 µM unless noted.
In another test the test system is T-47D breast. The following applies: 10 µM unless noted.
A further test relates to MDA-MB-435 melanoma. To be noted: 10 µM unless noted.
Another test has as its system MCF7 breast. The following applies: 10 µM unless noted.

The panel holds about 83,000 compounds, 20% with a hit somewhere; the sample as a whole holds those more often.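 The test compound was applied at a single concentration to cells in 96-well plates for 48 hours, and percent growth was recorded.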 Values without a mark were called inactive. Calls of active or inactive are those of the source. Rule for the calls: active = growth percent below 10; inactive = the rest.

On to `CCCCOC(=O)c1ccccc1C(=O)O.CCCCOC(=O)c1ccccc1C(=O)O.[Cu+2]`, for which the growth with A549/ATCC NSCLC was 103%; in the test with 786-0 renal, 106%; in the test with DU-145 prostate it was 113%; in the test with SF-268 CNS it was 120%; in the test on SF-539 CNS, 111%; in the test with HCT-15 colon, 112%. In addition, the growth was 104% in the test with SNB-75 CNS; 131% with SNB-19 CNS; 111% in the test with UACC-62 melanoma; 113% in the test on SN12C renal; 107% in the test with TK-10 renal; 112% in the test on ACHN renal. The growth with HL-60(TB) leukemia is 89.6%; in the test on OVCAR-8 ovarian, 108%; with OVCAR-5 ovarian, 126%; in the test on OVCAR-3 ovarian, 110%; in the test on NCI/ADR-RES ovarian, 111%; in the test with T-47D breast, 104%. Besides, the growth with MDA-MB-435 melanoma was 105%; with MCF7 breast, 98.3%.

On to `NC(=O)C(Cl)Cl`, for which the growth in the test with 786-0 renal was 107%; with DU-145 prostate, 108%; in the test with SF-268 CNS it was 102%; with SF-539 CNS it was 107%; in the test with HCT-15 colon, 97.6%; in the test on SNB-75 CNS, 96.4%. For the same compound, the growth was 99.2% in the test with SNB-19 CNS; 105% with UACC-62 melanoma; 104% with SN12C renal; 98.7% with TK-10 renal; 104% in the test with ACHN renal; 80.8% with HL-60(TB) leukemia. Further, the growth was 99.9% with OVCAR-8 ovarian; 101% in the test on OVCAR-5 ovarian; 110% with OVCAR-3 ovarian; 114% in the test with NCI/ADR-RES ovarian; 103% in the test on T-47D breast; 103% with MDA-MB-435 melanoma. Besides, the growth in the test with MCF7 breast is 92.8%.

With `COc1ccc(/C=C(/C(=O)N2CCCC2)c2cc(OC)c(OC)c(OC)c2)cc1N`, the growth with A549/ATCC NSCLC was 41.1%; in the test with 786-0 renal, 24.5%; with DU-145 prostate, 24.6%; in the test on SF-268 CNS it was 47.5%; in the test with SF-539 CNS, 3.13% (active); with HCT-15 colon it was 29.2%. For the same compound, the growth is -12.2% (active) in the test on SNB-75 CNS; 44.4% in the test with SNB-19 CNS; 41.5% in the test with UACC-62 melanoma; 40.8% in the test with SN12C renal; 75.3% in the test with TK-10 renal; 45.2% in the test on ACHN renal. In addition, the growth in the test with HL-60(TB) leukemia is -11.9% (active); in the test on OVCAR-8 ovarian, 41.8%; in the test on OVCAR-5 ovarian, 54.5%; with OVCAR-3 ovarian it was 0.49% (active); with NCI/ADR-RES ovarian it was 68.2%; in the test with T-47D breast, 37.8%. In addition, the growth was -39.8% (active) in the test on MDA-MB-435 melanoma and 14.2% in the test on MCF7 breast.

Regarding `CCOc1ccc(C(O)CN(C)Cc2ccccc2)cc1Cl` (stereo not drawn), the growth in the test with A549/ATCC NSCLC is 102%; in the test on 786-0 renal, 100%; in the test on DU-145 prostate, 103%; in the test on SF-268 CNS, 95.5%; in the test with SF-539 CNS it was 108%; in the test with HCT-15 colon, 106%. Further, the growth is 92.9% in the test on SNB-75 CNS; 100% with SNB-19 CNS; 96.4% in the test with UACC-62 melanoma; 102% in the test on SN12C renal; 102% in the test on TK-10 renal; 109% with ACHN renal. Moreover, the growth with HL-60(TB) leukemia is 103%; in the test with OVCAR-8 ovarian, 105%; in the test on OVCAR-5 ovarian, 102%; with OVCAR-3 ovarian it was 99.7%; in the test with NCI/ADR-RES ovarian it was 99.4%; in the test on T-47D breast, 97.1%. Further, the growth in the test on MDA-MB-435 melanoma was 103%; in the test on MCF7 breast, 98.6%.

As for `COc1cc(CNCCc2ccc(Cl)cc2)cc(OC)c1O`, the growth in the test with A549/ATCC NSCLC was 89.8%; in the test with 786-0 renal, 78.3%; with DU-145 prostate, 91%; in the test on SF-268 CNS, 73%; in the test with SF-539 CNS it was 68.7%; in the test on HCT-15 colon it was 54.8%. The growth with SNB-75 CNS is 44.6%; with SNB-19 CNS, 75.6%; in the test with UACC-62 melanoma, 61.2%; in the test with SN12C renal it was 75.5%; in the test on TK-10 renal it was 79.6%; in the test on ACHN renal, 75.6%. Moreover, the growth was 54.4% with HL-60(TB) leukemia; 66.3% with OVCAR-8 ovarian; 86.7% in the test on OVCAR-5 ovarian; 61% with OVCAR-3 ovarian; 44.8% with NCI/ADR-RES ovarian; 61.7% in the test on T-47D breast. Moreover, the growth is -4.7% (active) in the test with MDA-MB-435 melanoma and 63.7% with MCF7 breast.

Turning to `CNC(=O)Oc1ccccc1-c1ccccc1`, the growth was 96.2% with A549/ATCC NSCLC; 95.9% in the test on 786-0 renal; 106% in the test with DU-145 prostate; 100% in the test on SF-268 CNS; 104% in the test on SF-539 CNS; 106% in the test on HCT-15 colon. Also, the growth is 88.3% in the test on SNB-75 CNS; 97.7% with SNB-19 CNS; 102% in the test with UACC-62 melanoma; 106% in the test with SN12C renal; 90.5% in the test with TK-10 renal; 108% in the test on ACHN renal. Besides, the growth with HL-60(TB) leukemia was 94.8%; in the test on OVCAR-8 ovarian, 103%; in the test with OVCAR-5 ovarian it was 111%; in the test with OVCAR-3 ovarian it was 105%; in the test on NCI/ADR-RES ovarian, 108%; with T-47D breast, 105%. Besides, the growth is 99.3% with MDA-MB-435 melanoma and 106% in the test with MCF7 breast.

Turning to `CC[C@@]1(C2O[C@@H](C3O[C@@](O)(CC)[C@H](C)C[C@@H]3C)C[C@@H]2C)CC[C@H]([C@]2(C)CCC3(C[C@H](O)[C@@H](C)[C@@H]([C@H](C)[C@@H](OC)[C@H](C)C(=O)O)O3)O2)O1` (stereo partly drawn), the growth with A549/ATCC NSCLC is 17.6%; in the test with DU-145 prostate, 44.9%; in the test with SF-268 CNS, 22.4%; in the test on SF-539 CNS, 12.6%; in the test with HCT-15 colon, 11.5%; with SNB-75 CNS, 16%. Besides, the growth in the test on SNB-19 CNS is 31.1%; in the test on SN12C renal, 31%; with TK-10 renal, 49.1%; in the test with ACHN renal, 32%; in the test with OVCAR-8 ovarian, 31%; in the test with OVCAR-5 ovarian, 43.9%. The growth with OVCAR-3 ovarian was 11%; in the test on NCI/ADR-RES ovarian, 31.1%; in the test on T-47D breast it was 30.2%.

For the compound `CC(=O)O[C@H]1C[C@H](O[C@H]2[C@@H](O)C[C@H](O[C@H]3[C@@H](O)C[C@H](O[C@H]4CC[C@@]5(C)C(CCC6C5C[C@@H](O)[C@]5(C)[C@@H](C7=CC(=O)OC7)CC[C@]65O)C4)O[C@@H]3C)O[C@@H]2C)O[C@H](C)[C@H]1O[C@@H]1O[C@H](CO)[C@@H](O)[C@H](O)[C@H]1O` (stereo partly drawn), the growth with A549/ATCC NSCLC is -100% (active); in the test with 786-0 renal it was -91.2% (active); in the test on DU-145 prostate it was -100% (active); in the test on SF-268 CNS, -100% (active); in the test with SF-539 CNS, -88% (active); in the test with HCT-15 colon it was -79.1% (active). Further, the growth is -66.1% (active) in the test on SNB-75 CNS; -100% (active) with SNB-19 CNS; -94.3% (active) in the test on UACC-62 melanoma; -38.9% (active) in the test with SN12C renal; -59.1% (active) in the test with ACHN renal; -46.4% (active) in the test on HL-60(TB) leukemia. In addition, the growth was -92.6% (active) in the test on OVCAR-8 ovarian; -86.1% (active) with OVCAR-5 ovarian; -100% (active) in the test with OVCAR-3 ovarian; -69.5% (active) in the test with NCI/ADR-RES ovarian; -19% (active) with T-47D breast; -97.9% (active) with MDA-MB-435 melanoma. In the test on MCF7 breast, the growth was -53% (active).
